Drawing on publication PMC7826789 (International Journal of Molecular Sciences, 2021), this text covers Kinases covered for 18 compounds.

Regarding `Cl.O=S1CCN(Cc2ccc(-c3ccc4ncnc(Nc5ccc(OCc6ccccc6)c(F)c5)c4c3)o2)CC1` [GW576924A], the results for the Kinases covered entry in the assay on EGFR and with ERBB2 were “EGFR” and “ERBB2”, respectively.
Regarding `Cn1cc(-c2ccc3c(c2)CCN3C(=O)Cc2cccc(C(F)(F)F)c2)c2c(N)ncnc21` [GSK2606414], the Kinases covered result in the assay on EIF2AK3 is recorded as “EIF2AK3”.
Consider `COc1cc2ncnc(Nc3ccc(F)c(Cl)c3)c2cc1O[C@H]1CC[C@H](N)CC1` [BIBW3133BS], for which the Kinases covered entry in the assay with EGFR is on record as “EGFR”; in the assay on ERBB2, “ERBB2”.
As to `Cc1cc(NC(=O)c2cccc(NC(=O)/C=C/CN(C)C)c2)ccc1Nc1nccc(-c2cccnc2)n1` [JNK-IN-7], the Kinases covered result in the assay with ERK3 was “ERK3”.
Turning to `CN(C)c1cc2c(Nc3ccc4c(cnn4Cc4ccccc4)c3)ncnc2cn1` [GW282974X], the Kinases covered entry in the assay with ERBB2 is listed as “ERBB2”; in the assay on ERBB4 it was “ERBB4”.
For the compound `Cn1ccc(-c2cccc(Nc3ccnc4cc(-c5nccs5)ccc34)c2)n1` [GW525701], the Kinases covered result with EPHB6 is reported as “EPHB6”.
Turning to `COC(=O)Nc1nc2ccc(Oc3ccc(NC(=O)Nc4cc(C(F)(F)F)ccc4F)cc3)cc2s1.Cl` [GW693917A], in the assay on EPHA2, the Kinases covered result is reported as “EPHA2”.
For the compound `C#Cc1cccc(Nc2ncnc3cc(OC)c(OC4CCN(C)CC4)cc23)c1` [BI00007366], the Kinases covered result is on record as “EGFR” in the assay on EGFR and “ERBB2” in the assay on ERBB2.
Consider `COc1cc2ncnc(Nc3cccc(Cl)c3F)c2cc1O[C@H]1CC[C@H]([C@@H]2NCCNC2=O)CC1` [BI00133844], for which the Kinases covered entry in the assay on EGFR is “EGFR”; with EPHA6, “EPHA6”; in the assay with EPHB4, “EPHB4”; in the assay on ERBB2 it was “ERBB2”; in the assay with ERBB4 it was “ERBB4”.
Take `Cl.c1ccc(Cc2nc3ccc(Nc4ncnc5ccccc45)cc3[nH]2)cc1` [GR269666A]: in the assay with ERBB4, the Kinases covered result is listed as “ERBB4”.
In the case of `Cc1cccc(CC(=O)N2CCc3c2ccc(-c2cn(C)c4ncnc(N)c24)c3F)n1` [GSK2656157], the Kinases covered result in the assay on EIF2AK3 is recorded as “EIF2AK3”.
Turning to `COC(=O)C(NC(=O)NC1CCN(c2ccnc(Nc3ccc(F)cc3)n2)C1)c1ccccc1` (stereo not drawn) [GSK1379712], the Kinases covered entry in the assay with EPHB6 is recorded as “EPHB6”.
`C=CC(=O)Nc1cc(-c2nn(C3CCC(N4CCN(C(C)=O)CC4)CC3)c3ncnc(N)c23)ccc1Oc1ccccc1` (stereo not drawn) [TX-85-1]: in the assay on ERBB3, the Kinases covered entry was “ERBB3”.
Regarding `Cl.O=C(O[C@H]1CN[C@H](C#Cc2cc3ncnc(Nc4ccc5c(cnn5Cc5ccccc5)c4)c3s2)C1)N1CCOCC1` [GSK200398A], the Kinases covered result in the assay with EGFR is “EGFR”; with ERBB2, “ERBB2”; in the assay with ERBB4, “ERBB4”.
Consider `COc1cc2ncnc(Nc3ccc4c(cnn4Cc4ccccc4)c3)c2cc1OC.Cl` [GW282449A], for which the Kinases covered entry with ERBB4 was “ERBB4”.
`O=C(Nc1cccc(-c2nn3ncccc3c2-c2ccnc(Nc3cccnc3)n2)c1)c1c(F)cccc1F` [GSK312879]: the Kinases covered entry with EGFR is given as “EGFR”; in the assay with ERBB2, “ERBB2”; in the assay with ERBB4 it was “ERBB4”.
Turning to `COc1cc2ncnc(Nc3cccc(Cl)c3F)c2cc1O[C@H]1CC[C@@]2(CC1)NCCNC2=O` [BI00113608], the Kinases covered result is given as “EGFR” in the assay with EGFR, “EPHA6” with EPHA6, “EPHB4” in the assay on EPHB4 and “ERBB2” with ERBB2.
Take `Fc1cccc(COc2ccc(Nc3ncncc3C#Cc3ccccc3)cc2Cl)c1` [GW651576X]: in the assay with EGFR, the Kinases covered entry is “EGFR”.
